Laboratory results reported in PubChem BioAssay AID588493 (Sanford-Burnham Center for Chemical Genomics, 2011).
In all, about 360,000 compounds went through this assay and about 2,100 (0.58%) were called active.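 Rule for the calls: active = inhibition at 20 µM, scaled to each plate's controls, above about 33% (limit read from the data); inactive = the rest.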 For the sample, actives were picked, then their nearest neighbours and some compounds at random.

Target: 26S proteasome non-ATPase regulatory subunit 14 (Homo sapiens) (UniProt O00487)
Test: inhibition of 26S proteasome subunit Rpn11 – biochemical, fluorescence polarization, uHTS, primary screen (AID 588493)
Conditions: human 26S proteasome, Ub4-pepOG fluorescence polarization; at 20 µM; stronger effect = higher value; 20S core pre-blocked with epoxomicin

26S proteasome non-ATPase regulatory subunit 14 (Homo sapiens), sequence (O00487 whole entry, looked up): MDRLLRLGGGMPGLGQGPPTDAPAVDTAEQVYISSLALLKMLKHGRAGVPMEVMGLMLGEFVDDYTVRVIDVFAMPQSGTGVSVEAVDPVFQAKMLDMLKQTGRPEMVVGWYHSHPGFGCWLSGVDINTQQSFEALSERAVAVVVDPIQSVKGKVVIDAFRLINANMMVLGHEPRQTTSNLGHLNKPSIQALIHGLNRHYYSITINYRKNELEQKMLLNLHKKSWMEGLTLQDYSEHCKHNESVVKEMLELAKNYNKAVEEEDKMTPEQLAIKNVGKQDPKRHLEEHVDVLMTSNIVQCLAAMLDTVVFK

inhibition, active:
COc1ccc(-n2c(SCC(=O)Nc3sc4c(c3C#N)CCCC4)nnc2-c2ccc(O)cc2)cc1 59.6%
CC1CCN(c2ccc3c(c2)S(=O)(=O)c2cc(C(=O)O)ccc2C3=O)CC1 57.1%
O=C(CSc1nc2ccccc2c(=O)[nH]1)Nc1nc(-c2ccc(Br)cc2)cs1 132%
COc1cc(/C=C2/SC(=S)N(Cc3ccccc3)C2=O)cc(OC)c1O 49.6%
C=CC1=C(C(=O)O)N2C(=O)[C@@H](NC(=O)/C(=N/OCC(=O)O)c3csc(N)n3)[C@H]2SC1 45.1%
Cc1oc2c(C)c3oc(=O)c(CC(=O)N[C@@H](CC(C)C)C(=O)N[C@@H](Cc4ccccc4)C(=O)O)c(C)c3cc2c1C 71.8%
COC(=O)C1=C(C)NC2=C(C(=O)c3ccccc32)C1c1ccc(-c2ccc(C(=O)O)cc2)o1 (stereo not given) 67.4%
CCOc1cc(/C=C2\SC(N3CCCC(C)C3)=NC2=O)ccc1O (stereo not given) 62.1%
CCCOc1ccc(Cn2c(O)cc(=O)[nH]c2=O)cc1 65.3%
CN=c1scc(-c2cc(OC)ccc2OC)n1/N=C/c1c(C)[nH]c2ccccc12 56.4%
Cc1nc2ccccc2n1C(=O)N1CCOCC1 58.5%
CCOC(=O)N1CCC(NC(=O)C(NS(=O)(=O)c2ccc3c(c2)CCN3C(=O)CC)C(C)C)CC1 (stereo not given) 46.5%
COc1cccc(/C=C(/CC(=O)Nc2ccc(N3CCOCC3)cc2)c2nc3ccccc3s2)c1 41.7%
CC(C)(C)NC(=O)CSC(=Nc1ccccc1F)NC#N 45.6%
Nc1nonc1-n1nnc(C(=O)N/N=C/c2cc(Br)ccc2O)c1CSC1=NCCS1 43.6%
CCCCCCCCCCOC(=O)Cn1c(COc2cccc(OC)c2)[n+](C)c2ccccc21 33%
N#Cc1c(-c2cccs2)nc(SCC(=O)c2ccc(Br)cc2)[nH]c1=O 68.3%
CC(=O)/C(=N\Nc1ccc(Cl)cc1Cl)Sc1cccc2cccnc12 78.5%
CCC(C)Cn1c(O)cc2nn(-c3nc4ccccc4s3)c(=O)c-2c1C (stereo not given) 95.3%

inhibition, inactive:
CCN(C(=O)COc1ccc(C(=O)c2ccccc2)cc1)c1ccccc1 -0.2%
O=C(NCc1ccccn1)C1CCN(S(=O)(=O)c2ccc(Br)cc2)CC1 -11.1%
COC(=O)c1c(CCl)noc1C(=O)NC(C)C -0.8%
CC(C)(C)NC(=O)COc1ccc(CNc2ccc3[nH]c(=O)[nH]c3c2)cc1 -10.4%
CC(=O)N1CCN(Cc2cc(=O)oc3cc(C)ccc23)CC1 9.9%
COc1ccc(CCNC(=O)COc2cc(C)cc3oc(=O)c(C)c(C)c23)cc1OC 0%
O=C(NCc1ccc(Cl)cc1)C1CCN(S(=O)(=O)c2cccs2)CC1 4.3%
CCCCNC(=O)C(C)N(CCN(C)C)C(=O)CCCN1C(=O)NC(c2ccc(Cl)cc2)C(C(=O)OCc2ccccc2)=C1C (stereo not given) -1.7%
C=CCc1ccc(OCCOc2cccc(/C=N/n3cnnc3)c2)c(OC)c1 -5.7%
Cc1cc(OCC(=O)NCC(O)c2ccccc2)c2c(C)c(C)c(=O)oc2c1 (stereo not given) -2.1%
CC(=O)c1ccc(NC(=S)N(Cc2ccccc2)C(C)C2CC2)cc1 (stereo not given) 8.8%
COCCCNC(=O)Cn1c(=O)n(Cc2ccccc2Cl)c(=O)c2cc(OC)c(OC)cc21 -0.4%
CC(C)CC(O)C1CCN(C(=O)CCc2nnc(-c3ccc4c(c3)OCO4)o2)CC1 (stereo not given) -1.9%
CC(=O)c1sc(NC(=O)C2=NN(c3ccccc3)C(=O)CC2)nc1C 1.1%
O=C(CN1C(=O)CSc2ncccc21)N1CCOCC1 -4.6%
CC(C)c1ccc(C=NNc2ccc([N+](=O)[O-])cn2)cc1 3.1%
OC(c1ccc(Cl)cc1)c1ncc(-c2ccc(Cl)cc2)[nH]1 (stereo not given) -5.5%
Cc1ccsc1/C=C1\SC(N2CCOCC2)=NC1=O -7.5%
CCCC1C(c2ccccc2)C(C#N)(C#N)C2(C#N)CC1(N)NC2=O (stereo not given) 3%
CC(=O)Nc1ccc(NC(=O)CSCc2cnn(-c3ccccc3)c2-n2cccc2)cc1 -1.2%
Cc1ccc2[nH]c(C(=O)O)c(NC(=O)c3ccccc3[N+](=O)[O-])c2c1 3.4%
CN(C)CCOc1cccc(Br)c1 -7.4%
COc1ccc(C2CC(c3ccccc3)=NN2C(=O)c2ccc(Cl)c([N+](=O)[O-])c2)cc1 (stereo not given) -5%
CCc1ccc2[nH]c(=O)c(Cc3ccccc3)c(O)c2c1 -4.6%
CCn1c(Cc2ccc(OC)cc2)nnc1SCC(=O)Nc1ccc(N2CCOCC2)cc1 5%
COc1ccc(CN2[C@@H](CC(=O)O)c3cc(F)ccc3S2(=O)=O)cc1 -5.9%
CCOc1cccc(/C=N/N2C(=O)CSC2=S)c1O 32.9%
Cc1ccc(Nc2nnc(SC(C)C(=O)NC3CC3)s2)cc1 (stereo not given) 4.1%
COC(=O)[C@H](C(C)C)n1c(C)c(C(C)=O)c(C(C)=O)c1C 3.5%
O=C(c1cc(-c2ccc(Cl)s2)nc2ccccc12)N1CCOCC1 -0.8%
NC(=O)Cc1ccc2sc(-c3ccccc3)nc2c1 4.7%
CC1(C)C(C=C(Cl)Cl)C1C(=O)N(Cc1ccc(Cl)cc1)C1CCS(=O)(=O)C1 (stereo not given) -6.8%
Cc1cccc(NS(=O)(=O)c2ccc([N+](=O)[O-])cc2)n1 -2.6%
CC(C)CC1C(=O)N(Cc2cn(CC3CCCCC3)nn2)CCS(=O)(=O)N1Cc1ccc(-c2ccc(Cl)cc2)cc1 (stereo not given) -2.7%
COCCCNC(=S)N1CCN(c2nc(-c3cccc(OC)c3)cs2)CC1 5.4%
N#C/C=C1\Sc2ccccc2C(=O)N1CC(=O)N1CCN(S(=O)(=O)c2ccccc2)CC1 5.4%
CN(C)C(=O)c1cccc(-c2cnc3sc(NCc4ccc5c(c4)OCO5)nn23)c1 -1.9%
CC(=O)n1cc([C@H]2C=C(C(=O)N3CCOCC3)O[C@@H](OCc3ccc(CO)cc3)C2)c2ccccc21 3.9%
O=[N+]([O-])c1ccccc1Nc1ccc(O)cc1 0.3%
Cc1ccc2c(CN3CCN(S(=O)(=O)c4ccccc4C(F)(F)F)CC3)cc(=O)oc2c1 3.9%
COCCCN1C(=O)c2ccc(C(=O)OCC(=O)NCc3ccccc3OC)cc2C1=O 3.9%
CCS(=O)(=O)C1=NSC2=NC(=O)/C(=C\c3ccc(OS(=O)(=O)c4ccccc4)cc3)C(=N)N21 22.6%
CCn1c(-c2cc(OC)ccc2OC)csc1=Nc1c(C)n(C)n(-c2ccccc2)c1=O 1.2%
COC(=O)C1=C(C)NC(=O)/C1=C/c1ccc(CNS(=O)(=O)c2ccc(C)cc2)o1 -0.8%
CN(C(=O)c1c(Cl)cnn1C)C12CC3CC(CC(C3)C1)C2 0.7%
CCC(=O)N(CCc1ccccc1)Cc1cc2cc(C)ccc2[nH]c1=O -6.2%
CC1CCCCC1NC(=O)CCS(=O)(=O)c1cccc2nonc12 (stereo not given) -3.4%
O=C1NC(Nc2nc3ccccc3s2)(C(F)(F)F)C(=O)N1C1CCCCC1 (stereo not given) 3.6%
Cn1nnnc1SCC(=O)Nc1ccccc1C(=O)NC1CC1 5.5%
NC(=O)COc1ccc(/C=N/NC(=O)C2CCCN2S(=O)(=O)c2ccc(Cl)cc2)cc1 (stereo not given) -4.1%
c1csc(-c2nnc(COc3ccc4c(c3)OCO4)o2)c1 -8.5%
Cc1ccc(Cl)cc1NC(=O)COC(=O)C1CCCCC1 -8.8%
CCC(=O)N1CCC(C(N)=O)(N2CCCCC2)CC1 -4.7%
COCCCn1c(CCC(=O)O)ccc1-c1ccc(F)cc1 6.6%
Cc1ccc(/C=N/NC(=O)CSc2nc3ccccc3o2)cc1 1%
CC(C)(C)c1ccc(C(=O)NCc2ccco2)cc1 0.7%
Cc1cc2cc(CNC(=O)c3cccs3)ccc2[nH]1 3.4%
COc1ccc(CNc2c(CO)cnc3c2cnn3C)cc1 -6.6%
CC1(C)NC(=O)N(CCCCSc2ccc(Cl)cc2)C1=O 1.8%
O=C(Cc1ccccc1)NNC(=O)C1CCN(c2ncccn2)CC1 -1.3%
CC1(c2ccccc2)NC(=O)N(CC(=O)N2CC(=O)Nc3ccccc32)C1=O (stereo not given) -0.8%
CCCCC(=O)Nc1nc(C)c(-c2csc(Nc3ccc(Cl)cc3)n2)s1 13.9%
COc1ccc(NC(=O)CNC(=O)Cn2ccc3ccccc3c2=O)c(OC)c1 -3.8%
O=C(NCc1ccco1)C1CCCN(S(=O)(=O)c2cnc[nH]2)C1 (stereo not given) -5.5%
Cc1c(NC(=O)CSc2nnnn2-c2ccc(C(=O)O)cc2)c(=O)n(-c2ccccc2)n1C -4.2%
Fc1ccc(CNc2nc3ccccc3n3nnnc23)cc1 -38.7%
CS(=O)(=O)c1ccc(C(=O)OCC(=O)NNC(=O)COc2ccc(Cl)cc2)cc1 22.5%
CCOC(=O)c1ccc(-n2c(CCC(=O)O)ccc2-c2ccccc2)cc1 1.9%
CCc1c(C)[nH]c(=S)c(C#N)c1C -1.9%
O=C(CN1C(=O)CC(c2ccccc2)S(=O)(=O)c2ccccc21)NC1CCCC1 (stereo not given) -1.6%
CCCCOC(=O)c1ccc(NC(c2ccc(C)cc2)P(=O)(OC)OC)cc1 (stereo not given) -3.9%
COc1ccc(OC(C)C(=O)Nc2cccnc2)cc1 (stereo not given) -6%
COc1cccc(C2CC(c3ccccc3)=NN2S(=O)(=O)c2ccccc2)c1OC (stereo not given) 1.8%
N#Cc1ccc(-c2ccc3nccn3c2)cc1 1.6%
COc1ccccc1-c1n[nH]c2c1[C@H](C)CC[C@H]2C(C)C 0.4%
C=CCn1c(-c2ccccc2OCC)n[nH]c1=S -4.4%
